Experiments:
Assay in all cases: log2 ratio of Biotin-Ahx-Ub-VS probe labelling (fragment/DMSO); higher = less target engagement (more negative = stronger competition), active = hit call of the paper (q ≤ 0.05, log2 ratio ≤ -1)
Conditions in all cases: compound concentration: 200 uM; treatment time: 3 h
USP19 = molecular target: T1, USP19 (UniProt O94966)
T1 sequence (whole entry): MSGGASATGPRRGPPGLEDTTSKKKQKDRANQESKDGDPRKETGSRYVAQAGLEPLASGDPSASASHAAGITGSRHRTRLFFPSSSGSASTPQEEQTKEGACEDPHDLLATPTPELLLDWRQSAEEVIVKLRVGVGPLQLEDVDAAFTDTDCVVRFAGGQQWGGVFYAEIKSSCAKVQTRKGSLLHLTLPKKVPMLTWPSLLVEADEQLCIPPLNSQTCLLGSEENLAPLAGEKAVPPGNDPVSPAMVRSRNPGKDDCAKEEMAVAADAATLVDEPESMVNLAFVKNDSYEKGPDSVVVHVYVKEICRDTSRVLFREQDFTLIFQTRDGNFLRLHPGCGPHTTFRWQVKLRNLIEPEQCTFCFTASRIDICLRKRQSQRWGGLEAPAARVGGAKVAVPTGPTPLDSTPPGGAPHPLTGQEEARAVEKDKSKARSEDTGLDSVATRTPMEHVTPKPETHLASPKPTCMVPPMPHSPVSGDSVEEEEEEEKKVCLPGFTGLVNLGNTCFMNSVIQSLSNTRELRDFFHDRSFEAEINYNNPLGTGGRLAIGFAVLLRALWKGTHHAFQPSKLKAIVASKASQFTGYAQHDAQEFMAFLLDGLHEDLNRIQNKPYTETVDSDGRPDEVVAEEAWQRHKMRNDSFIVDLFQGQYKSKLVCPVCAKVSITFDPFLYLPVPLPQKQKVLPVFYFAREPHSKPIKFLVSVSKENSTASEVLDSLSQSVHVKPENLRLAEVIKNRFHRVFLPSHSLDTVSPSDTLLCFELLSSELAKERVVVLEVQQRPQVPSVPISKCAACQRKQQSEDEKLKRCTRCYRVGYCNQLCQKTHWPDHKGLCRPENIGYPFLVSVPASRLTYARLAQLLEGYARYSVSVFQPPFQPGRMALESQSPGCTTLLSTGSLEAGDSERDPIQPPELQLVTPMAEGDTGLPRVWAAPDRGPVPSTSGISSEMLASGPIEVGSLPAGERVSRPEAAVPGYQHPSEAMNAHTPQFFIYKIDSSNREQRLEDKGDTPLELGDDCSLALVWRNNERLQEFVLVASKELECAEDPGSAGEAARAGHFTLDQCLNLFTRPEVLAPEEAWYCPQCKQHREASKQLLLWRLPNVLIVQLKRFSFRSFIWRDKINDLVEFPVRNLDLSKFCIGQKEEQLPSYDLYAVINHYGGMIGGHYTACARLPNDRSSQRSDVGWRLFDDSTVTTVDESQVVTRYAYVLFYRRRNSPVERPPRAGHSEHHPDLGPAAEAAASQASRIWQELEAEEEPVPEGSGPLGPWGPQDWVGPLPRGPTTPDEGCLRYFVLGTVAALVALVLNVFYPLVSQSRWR
Summary of the method: (§1)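 Labelled DUBs from HEK293T lysate were NeutrAvidin-enriched, digested with LysC and trypsin, and run by diaPASEF LC-MS/MS. Before that, each 495 µg sample in Tris/CHAPS/IGEPAL buffer with protease inhibitors was treated in triplicate with fragment at 200 µM or vehicle for 3 h, then with Biotin-Ahx-Ub-VS at 0.5 µM final for 1 h. Values are average log2 ratios of fragment over vehicle by unpaired t-test, based on global-median-normalised Spectronaut label-free quantities from proteins with ≥2 unique peptides.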

USP22 = molecular target: T2, USP22 (UniProt Q9UPT9)
T2 sequence (whole entry): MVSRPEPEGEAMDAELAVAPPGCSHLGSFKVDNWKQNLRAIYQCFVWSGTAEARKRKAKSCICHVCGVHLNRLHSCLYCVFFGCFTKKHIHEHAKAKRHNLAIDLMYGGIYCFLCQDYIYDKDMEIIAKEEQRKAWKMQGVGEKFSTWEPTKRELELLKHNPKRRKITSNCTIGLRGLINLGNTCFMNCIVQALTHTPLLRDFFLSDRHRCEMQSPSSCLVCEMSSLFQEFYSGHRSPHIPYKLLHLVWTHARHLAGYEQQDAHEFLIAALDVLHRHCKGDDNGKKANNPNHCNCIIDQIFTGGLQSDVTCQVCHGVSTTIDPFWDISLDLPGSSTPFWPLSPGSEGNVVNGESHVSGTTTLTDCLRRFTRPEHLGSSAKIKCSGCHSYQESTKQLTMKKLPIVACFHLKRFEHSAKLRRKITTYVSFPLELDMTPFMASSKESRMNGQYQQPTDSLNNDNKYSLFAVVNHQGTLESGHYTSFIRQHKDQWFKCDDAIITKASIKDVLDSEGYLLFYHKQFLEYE
Summary of the method: as §1

USP24 = USP24 (UniProt Q9UPU5)
Summary of the method: as §1

USP25 = molecular target: T3, USP25 (UniProt Q9UHP3)
T3 sequence (whole entry): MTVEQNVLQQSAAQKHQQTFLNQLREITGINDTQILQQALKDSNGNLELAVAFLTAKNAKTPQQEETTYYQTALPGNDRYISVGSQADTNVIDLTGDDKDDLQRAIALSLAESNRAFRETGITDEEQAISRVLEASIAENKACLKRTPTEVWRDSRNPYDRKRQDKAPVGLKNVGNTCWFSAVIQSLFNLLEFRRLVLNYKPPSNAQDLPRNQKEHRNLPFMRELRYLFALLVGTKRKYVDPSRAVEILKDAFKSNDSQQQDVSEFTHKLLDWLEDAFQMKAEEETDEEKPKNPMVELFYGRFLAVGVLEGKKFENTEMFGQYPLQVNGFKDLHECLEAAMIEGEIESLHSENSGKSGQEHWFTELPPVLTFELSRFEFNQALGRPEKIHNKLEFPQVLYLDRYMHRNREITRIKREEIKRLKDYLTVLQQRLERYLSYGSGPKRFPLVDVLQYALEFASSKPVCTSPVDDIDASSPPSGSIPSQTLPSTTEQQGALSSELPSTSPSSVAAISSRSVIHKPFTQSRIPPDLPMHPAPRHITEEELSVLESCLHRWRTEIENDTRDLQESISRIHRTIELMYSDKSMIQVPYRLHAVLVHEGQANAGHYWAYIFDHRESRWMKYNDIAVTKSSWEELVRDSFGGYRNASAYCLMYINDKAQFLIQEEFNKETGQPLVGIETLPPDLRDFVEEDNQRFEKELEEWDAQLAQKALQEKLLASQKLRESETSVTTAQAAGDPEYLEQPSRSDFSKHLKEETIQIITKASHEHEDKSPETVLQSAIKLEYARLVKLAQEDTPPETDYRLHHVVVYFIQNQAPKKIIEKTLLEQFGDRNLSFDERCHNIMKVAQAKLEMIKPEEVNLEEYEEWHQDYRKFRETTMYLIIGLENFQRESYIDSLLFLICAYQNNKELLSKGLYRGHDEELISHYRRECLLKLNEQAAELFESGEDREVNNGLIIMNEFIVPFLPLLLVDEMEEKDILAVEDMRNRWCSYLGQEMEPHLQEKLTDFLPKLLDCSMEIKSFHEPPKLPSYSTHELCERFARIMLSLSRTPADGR
Summary of the method: as §1

USP28 = molecular target: T4, USP28 (UniProt Q96RU2)
T4 sequence (whole entry): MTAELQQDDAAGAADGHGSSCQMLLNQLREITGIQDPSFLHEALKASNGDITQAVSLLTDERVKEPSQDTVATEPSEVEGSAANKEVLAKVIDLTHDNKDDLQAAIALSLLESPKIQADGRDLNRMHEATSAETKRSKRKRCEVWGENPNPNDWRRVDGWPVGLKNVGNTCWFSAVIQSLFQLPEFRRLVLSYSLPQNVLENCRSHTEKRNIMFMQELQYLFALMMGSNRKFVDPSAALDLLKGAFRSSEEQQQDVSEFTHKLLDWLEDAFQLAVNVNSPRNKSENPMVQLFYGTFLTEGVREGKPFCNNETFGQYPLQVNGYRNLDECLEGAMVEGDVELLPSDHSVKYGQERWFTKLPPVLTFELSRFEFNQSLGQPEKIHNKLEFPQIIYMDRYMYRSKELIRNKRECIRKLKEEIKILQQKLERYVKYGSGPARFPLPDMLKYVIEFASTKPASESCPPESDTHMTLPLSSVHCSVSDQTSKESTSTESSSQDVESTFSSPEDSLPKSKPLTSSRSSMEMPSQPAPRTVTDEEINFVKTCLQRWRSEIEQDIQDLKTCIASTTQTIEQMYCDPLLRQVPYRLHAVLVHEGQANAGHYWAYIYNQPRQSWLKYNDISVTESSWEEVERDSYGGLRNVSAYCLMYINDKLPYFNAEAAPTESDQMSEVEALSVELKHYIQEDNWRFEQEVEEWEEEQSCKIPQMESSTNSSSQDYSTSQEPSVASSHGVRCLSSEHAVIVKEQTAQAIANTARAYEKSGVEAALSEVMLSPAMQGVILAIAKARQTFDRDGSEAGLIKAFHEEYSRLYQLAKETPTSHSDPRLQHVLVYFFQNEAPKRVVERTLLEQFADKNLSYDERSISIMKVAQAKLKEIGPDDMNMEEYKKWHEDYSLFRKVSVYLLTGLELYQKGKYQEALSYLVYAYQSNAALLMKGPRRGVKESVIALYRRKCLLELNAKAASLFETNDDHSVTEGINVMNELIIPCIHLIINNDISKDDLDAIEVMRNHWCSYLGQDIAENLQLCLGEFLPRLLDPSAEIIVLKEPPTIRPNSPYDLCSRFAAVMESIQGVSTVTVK
Summary of the method: as §1

Measured: log2 ratio of Biotin-Ahx-Ub-VS probe labelling

USP24, sequence (Q9UPU5 whole entry): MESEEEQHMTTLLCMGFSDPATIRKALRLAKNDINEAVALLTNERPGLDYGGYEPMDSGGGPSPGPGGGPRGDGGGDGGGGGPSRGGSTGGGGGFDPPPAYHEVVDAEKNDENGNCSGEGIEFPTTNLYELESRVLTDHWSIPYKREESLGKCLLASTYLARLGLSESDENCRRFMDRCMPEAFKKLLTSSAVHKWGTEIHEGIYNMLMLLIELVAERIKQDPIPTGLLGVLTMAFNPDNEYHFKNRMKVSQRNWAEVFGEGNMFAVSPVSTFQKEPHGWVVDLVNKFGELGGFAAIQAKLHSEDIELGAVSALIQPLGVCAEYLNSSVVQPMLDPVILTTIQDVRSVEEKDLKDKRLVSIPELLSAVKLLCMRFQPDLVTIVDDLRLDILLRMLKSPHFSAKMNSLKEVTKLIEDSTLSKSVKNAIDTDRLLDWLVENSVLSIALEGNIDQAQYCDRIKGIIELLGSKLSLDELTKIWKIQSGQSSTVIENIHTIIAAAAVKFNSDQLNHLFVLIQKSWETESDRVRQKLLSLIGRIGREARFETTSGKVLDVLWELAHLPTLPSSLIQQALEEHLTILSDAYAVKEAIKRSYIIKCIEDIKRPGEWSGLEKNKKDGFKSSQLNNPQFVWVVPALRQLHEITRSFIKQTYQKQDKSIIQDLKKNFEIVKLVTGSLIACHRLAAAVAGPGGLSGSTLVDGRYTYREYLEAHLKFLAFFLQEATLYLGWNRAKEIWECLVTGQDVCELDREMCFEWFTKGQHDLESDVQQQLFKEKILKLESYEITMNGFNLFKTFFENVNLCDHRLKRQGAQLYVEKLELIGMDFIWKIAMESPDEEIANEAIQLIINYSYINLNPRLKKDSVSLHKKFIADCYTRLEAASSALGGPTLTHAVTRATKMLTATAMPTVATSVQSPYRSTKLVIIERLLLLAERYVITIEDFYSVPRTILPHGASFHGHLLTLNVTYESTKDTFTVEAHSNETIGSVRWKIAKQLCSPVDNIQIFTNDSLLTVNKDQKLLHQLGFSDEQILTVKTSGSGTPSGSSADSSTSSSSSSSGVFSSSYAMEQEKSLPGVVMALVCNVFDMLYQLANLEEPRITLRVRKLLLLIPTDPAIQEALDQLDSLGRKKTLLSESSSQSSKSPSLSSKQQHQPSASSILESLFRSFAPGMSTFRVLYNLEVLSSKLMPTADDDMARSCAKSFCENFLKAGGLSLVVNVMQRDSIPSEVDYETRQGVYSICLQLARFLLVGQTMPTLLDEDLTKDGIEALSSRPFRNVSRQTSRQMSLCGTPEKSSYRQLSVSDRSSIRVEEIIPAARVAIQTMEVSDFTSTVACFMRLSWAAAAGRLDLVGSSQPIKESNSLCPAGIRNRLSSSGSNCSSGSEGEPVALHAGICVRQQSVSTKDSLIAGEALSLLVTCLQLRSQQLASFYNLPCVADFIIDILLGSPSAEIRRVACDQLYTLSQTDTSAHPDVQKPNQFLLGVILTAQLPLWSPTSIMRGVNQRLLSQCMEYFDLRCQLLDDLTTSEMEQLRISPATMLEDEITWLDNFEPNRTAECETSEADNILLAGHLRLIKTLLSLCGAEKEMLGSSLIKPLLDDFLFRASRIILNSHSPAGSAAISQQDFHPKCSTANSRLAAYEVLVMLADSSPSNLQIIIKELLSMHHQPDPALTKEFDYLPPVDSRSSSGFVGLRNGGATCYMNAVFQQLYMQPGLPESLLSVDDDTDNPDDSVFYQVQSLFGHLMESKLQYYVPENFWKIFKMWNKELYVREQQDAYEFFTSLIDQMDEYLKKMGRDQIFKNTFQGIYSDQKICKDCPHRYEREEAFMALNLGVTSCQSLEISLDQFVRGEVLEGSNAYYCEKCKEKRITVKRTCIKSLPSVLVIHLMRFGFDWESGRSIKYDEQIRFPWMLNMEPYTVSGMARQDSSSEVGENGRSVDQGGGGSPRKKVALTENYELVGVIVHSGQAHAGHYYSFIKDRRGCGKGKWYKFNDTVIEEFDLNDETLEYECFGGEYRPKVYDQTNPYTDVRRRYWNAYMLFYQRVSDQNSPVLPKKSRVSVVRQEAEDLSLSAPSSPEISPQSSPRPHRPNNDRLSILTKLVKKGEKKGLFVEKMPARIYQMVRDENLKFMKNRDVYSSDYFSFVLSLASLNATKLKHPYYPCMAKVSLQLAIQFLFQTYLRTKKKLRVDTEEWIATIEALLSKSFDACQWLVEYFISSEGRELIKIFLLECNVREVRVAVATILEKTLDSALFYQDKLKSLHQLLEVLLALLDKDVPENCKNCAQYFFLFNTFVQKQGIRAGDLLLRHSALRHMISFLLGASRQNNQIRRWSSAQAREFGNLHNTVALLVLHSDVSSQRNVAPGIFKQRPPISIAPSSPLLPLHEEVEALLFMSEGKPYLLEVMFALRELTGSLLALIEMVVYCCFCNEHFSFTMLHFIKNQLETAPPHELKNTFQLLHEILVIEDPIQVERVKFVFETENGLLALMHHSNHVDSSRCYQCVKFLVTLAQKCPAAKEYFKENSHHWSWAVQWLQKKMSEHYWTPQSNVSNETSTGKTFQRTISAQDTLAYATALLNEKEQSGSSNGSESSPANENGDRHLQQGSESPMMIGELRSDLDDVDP

O=C(CCl)N1CCOCC1C1CC1 (stereo not given)
inactive: USP19 -0.0224 | USP22 0.0159 | USP24 -0.173 | USP25 -0.127 | USP28 -0.304

— the supplement of paper PMC11732987, “Enantioselective OTUD7B fragment discovery through chemoproteomics screening and high-throughput optimisation” (Communications Chemistry, 2025)
